Unmarked numbers belong to inactive results. Records with an inconclusive call do not appear. The source made the active and inactive calls. Unless noted, the call rests on the fitted dose curve; in most records, active means well fitted curve in the direction sought with a large enough effect; inconclusive means small, poorly fitted or top-dose-only effect, or another doubt; inactive means no such curve, though single readings can be large; an effect the other way counts as inactive or inconclusive.
Experiments:
[1] = biological target: Lysosomal acid glucosylceramidase (Homo sapiens) (UniProt P04062); assay: Glucocerebrosidase-p2 (AID 348; in the data active means potency below about 10 µM; further: potency means the concentration at half of the fitted maximal effect); conditions: purified GBA, blue fluorogenic substrate, 40 min
Sequence of Lysosomal acid glucosylceramidase (Homo sapiens) (P04062 whole entry, looked up): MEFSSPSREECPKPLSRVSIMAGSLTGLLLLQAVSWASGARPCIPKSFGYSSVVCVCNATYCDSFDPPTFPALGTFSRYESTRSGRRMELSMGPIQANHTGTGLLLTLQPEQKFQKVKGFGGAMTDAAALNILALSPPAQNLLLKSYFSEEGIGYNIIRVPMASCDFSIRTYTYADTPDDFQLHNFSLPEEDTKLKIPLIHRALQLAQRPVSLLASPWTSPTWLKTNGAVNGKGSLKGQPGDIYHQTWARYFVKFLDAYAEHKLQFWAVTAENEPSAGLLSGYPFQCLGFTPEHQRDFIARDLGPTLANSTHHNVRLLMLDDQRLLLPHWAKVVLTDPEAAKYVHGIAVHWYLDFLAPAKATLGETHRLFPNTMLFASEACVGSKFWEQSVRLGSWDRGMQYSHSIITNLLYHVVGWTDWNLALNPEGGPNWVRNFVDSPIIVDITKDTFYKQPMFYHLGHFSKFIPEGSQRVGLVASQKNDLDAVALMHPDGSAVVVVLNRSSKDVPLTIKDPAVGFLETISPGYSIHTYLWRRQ
Method in brief: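 Normal human glucocerebrosidase (0.2 nM) with blue fluorogenic substrate (80 uM final) in citrate/phosphate pH 5.9 with 10mM sodium taurocholate, 0.01% tween-20; 40 min RT, NaOH/glycine stop; fluorescence Ex 365/Em 440; AC50 from a titration from 0.6 nM upwards.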

[2] = AP1 Signaling Pathway (AID 357; active means well fitted curve in either direction with a large enough effect, not every such curve was filed as active;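 further: ME-180 reporter cells stimulated with EGF at its EC50 level; on the % scale 0 is the no-effect control and ±100 the full control effect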); conditions: ME-180 AP-1-bla reporter, EGF-induced, beta-lactamase ratio, 5 h; at 7.69 µM (top of the series) unless noted
Method in brief: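 Beta-lactamase reporter under AP-1 response element, ME-180 background. Stimulus: EC50 EGF. Compound exposure 5 h, 37 °C. Detection: CCF4, 2.5 h RT, 460/530 nm. Values: AC50 from titration.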

[3] = biological target: Cytochrome P450 1A2 (Homo sapiens) (UniProt P05177); assay: p450-cyp1a2 (AID 410; calls by dose curve; further: potency means the concentration at half of the fitted maximal effect); conditions: recombinant CYP1A2, luciferin-ME demethylation, luminescence; series mostly up to 57 µM
Sequence of Cytochrome P450 1A2 (Homo sapiens) (P05177 whole entry, looked up): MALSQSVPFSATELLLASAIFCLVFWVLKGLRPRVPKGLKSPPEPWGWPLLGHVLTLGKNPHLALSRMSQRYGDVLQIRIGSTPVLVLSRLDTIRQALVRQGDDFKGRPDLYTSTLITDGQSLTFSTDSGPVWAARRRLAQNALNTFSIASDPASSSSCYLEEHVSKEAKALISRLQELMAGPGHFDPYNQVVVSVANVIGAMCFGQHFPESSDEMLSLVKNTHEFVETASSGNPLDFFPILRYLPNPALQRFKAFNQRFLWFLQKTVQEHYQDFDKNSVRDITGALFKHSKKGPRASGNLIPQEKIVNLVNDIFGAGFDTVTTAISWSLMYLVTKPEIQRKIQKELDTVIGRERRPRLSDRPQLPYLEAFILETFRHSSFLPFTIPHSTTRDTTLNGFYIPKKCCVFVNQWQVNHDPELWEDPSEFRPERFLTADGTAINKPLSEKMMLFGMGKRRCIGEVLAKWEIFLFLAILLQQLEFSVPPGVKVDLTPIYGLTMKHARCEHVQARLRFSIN
Method in brief: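 Read-out is luminescence from luciferin produced by CYP1A2 demethylation of Luciferin-ME (100uM, at Km). Detection reagent stopped the 60 min NADPH-dependent reaction; signals were normalized to 57 uM furafylline.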

[4] = NFAT Signaling Pathway (AID 444; active means well fitted curve in either direction with a large enough effect, not every such curve was filed as active;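 further: carbachol stimulus at about its EC50 of 1 µM final; on the % scale 0 is the no-effect control and ±100 the full control effect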); conditions: Jurkat NFAT-bla M1, carbachol, beta-lactamase ratio, 5 h; at 7.69 µM (top of the series) unless noted
Method in brief: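 Jurkat cells with NFAT-driven β-lactamase reporter and co-expressed M1 receptor, stimulated with carbachol (final 1 uM, ~EC50), compound titration, 5 h at 37 °C. CCF4 loaded 1 h at RT; 460/530 nm ratio gave %activity and AC50.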

[5] = Stat Signaling Pathway (AID 446; active means well fitted curve in either direction with a large enough effect, not every such curve was filed as active;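 further: ME-180 cervical cancer cells given 40 pM IL-6 alongside compound; SIE-controlled beta-lactamase reporter measured as 460/530 nm FRET emission ratio; on the % scale 0 is the no-effect control and ±100 the full control effect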); conditions: ME-180 (cervical carcinoma) SIE beta-lactamase reporter, IL-6 stimulated, 5 h; at 7.69 µM (top of the series) unless noted
Method in brief: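 FRET read-out (405 nm excitation, 460/530 nm emission) of a beta-lactamase reporter under a STAT-inducible element in ME-180 cervical carcinoma cells. Cells with compound receive 40 pM IL-6 for 5 h. Values are normalised to AC90 stimulation and AC90 JAK-inhibitor controls.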

[6] = biological target: Glucocorticoid receptor (Homo sapiens) (UniProt P04150); assay: GR-GFP Redistribution (AID 450;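 active means compounds whose dose series gives a full or clear partial fitted curve of increased nuclear translocation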; further: potency means the concentration at half of the fitted maximal effect); conditions: U2OS GR-GFP nuclear translocation, laser cytometry, 2 h
Sequence of Glucocorticoid receptor (Homo sapiens) (P04150 whole entry, looked up, the tested form may be a part): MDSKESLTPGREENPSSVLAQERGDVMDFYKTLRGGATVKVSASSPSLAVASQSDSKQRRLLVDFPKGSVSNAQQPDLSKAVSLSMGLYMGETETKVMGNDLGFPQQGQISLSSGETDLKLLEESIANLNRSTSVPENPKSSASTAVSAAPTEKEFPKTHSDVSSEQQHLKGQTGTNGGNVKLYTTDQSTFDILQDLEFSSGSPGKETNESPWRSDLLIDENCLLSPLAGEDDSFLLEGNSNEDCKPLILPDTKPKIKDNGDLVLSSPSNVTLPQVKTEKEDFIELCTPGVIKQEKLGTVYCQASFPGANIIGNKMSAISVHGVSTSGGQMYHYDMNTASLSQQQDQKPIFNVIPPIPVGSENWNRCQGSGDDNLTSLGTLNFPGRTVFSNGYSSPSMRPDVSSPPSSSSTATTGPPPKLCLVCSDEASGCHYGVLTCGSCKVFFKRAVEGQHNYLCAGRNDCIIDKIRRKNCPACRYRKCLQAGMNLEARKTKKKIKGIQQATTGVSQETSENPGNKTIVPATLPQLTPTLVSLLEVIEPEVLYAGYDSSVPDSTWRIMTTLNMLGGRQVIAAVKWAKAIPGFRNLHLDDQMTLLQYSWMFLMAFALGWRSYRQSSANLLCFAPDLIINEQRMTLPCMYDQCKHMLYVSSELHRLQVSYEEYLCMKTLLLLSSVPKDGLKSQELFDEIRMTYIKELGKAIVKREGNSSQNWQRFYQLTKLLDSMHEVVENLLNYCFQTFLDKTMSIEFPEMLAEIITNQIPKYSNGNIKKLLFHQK

[7] = biological target: Glucocorticoid receptor (Homo sapiens) (UniProt P04150); assay: GR-EFC Redistribution (AID 451; calls by dose curve; further: potency means the concentration at half of the fitted maximal effect); conditions: CHO-K1 GR-EFC translocation, beta-gal luminescence, 2 h
Method in brief: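 CHO-K1 cells expressing nuclear EA and GR-ED fragments of b-gal; compounds titrated up to 46 uM final, 2 h at 37 C. GR nuclear translocation read as complemented b-gal luminescence after 1 h RT detection.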

[8] = biological target: Mitogen-activated protein kinase 10 (Mus musculus) (UniProt Q61831); assay: JNK3 AlphaScreen Assay (AID 530; active means well fitted curve in either direction with a large enough effect, not every such curve was filed as active;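 further: kinase came from lysate of stimulated human HepG2 cells; signal reports phosphorylation of biotinylated GST-cJun 1-79 at Ser73 with 10 µM ATP; on the % scale 0 is the no-effect control and ±100 the full control effect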); conditions: JNK3 lysate, c-Jun phosphorylation; series mostly up to 57.1 µM
Method in brief: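 HepG2 lysate (IL-1b/TNFa pre-activated) + biotin-GST-cJun 1-79 + anti-pSer73 cJun; cpd titration, 15 min RT; ATP 10 uM start; Tris pH 7.6, MgCl2, DTT, vanadate; beads in EDTA buffer; AlphaScreen.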

[9] = biological target: 3',5'-cyclic-AMP phosphodiesterase 4B (Homo sapiens) (UniProt Q07343); assay: qHTS Assay for Inhibitors of PDE-IV (AID 607; active means well fitted activation curve with a large enough effect in the main read-out, with a control signal flat, not every such curve was filed as active; further: % of control where 0% means no effect); conditions: HEK293 ACTOne CNG channel cells, membrane potential fluorescence; series mostly up to 22.9 µM
Sequence of 3',5'-cyclic-AMP phosphodiesterase 4B (Homo sapiens) (Q07343 whole entry, looked up): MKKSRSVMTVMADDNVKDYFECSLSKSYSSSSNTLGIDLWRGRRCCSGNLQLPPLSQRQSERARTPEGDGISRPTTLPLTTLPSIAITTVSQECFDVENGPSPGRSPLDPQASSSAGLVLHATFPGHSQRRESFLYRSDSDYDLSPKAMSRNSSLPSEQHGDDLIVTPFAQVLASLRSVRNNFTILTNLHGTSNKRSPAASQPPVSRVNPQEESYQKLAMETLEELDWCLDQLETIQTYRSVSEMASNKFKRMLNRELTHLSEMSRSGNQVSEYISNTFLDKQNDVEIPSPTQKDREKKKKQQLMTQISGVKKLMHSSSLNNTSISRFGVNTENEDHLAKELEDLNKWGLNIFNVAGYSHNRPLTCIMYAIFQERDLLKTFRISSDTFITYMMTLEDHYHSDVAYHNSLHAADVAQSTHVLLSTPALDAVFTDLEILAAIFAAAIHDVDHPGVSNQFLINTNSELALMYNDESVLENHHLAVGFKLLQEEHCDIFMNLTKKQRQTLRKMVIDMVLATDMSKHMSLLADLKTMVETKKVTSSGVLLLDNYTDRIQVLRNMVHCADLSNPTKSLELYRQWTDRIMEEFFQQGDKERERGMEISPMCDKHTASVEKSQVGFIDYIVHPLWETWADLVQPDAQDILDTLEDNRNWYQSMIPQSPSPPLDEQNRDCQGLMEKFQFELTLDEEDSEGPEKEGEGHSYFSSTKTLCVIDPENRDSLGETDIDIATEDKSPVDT
Method in brief: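 Cell-based read-out of cAMP via a modified cyclic nucleotide-gated channel and membrane potential dye (535/590 nm) in HEK293 cells expressing PDE4 endogenously. Compounds tested up to 22.9 uM final; 100 uM RO 20-1724 reference.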

[10] = biological target: Cytochrome P450 3A4 (Homo sapiens) (UniProt P08684); assay: qHTS Assay for Activators of Cytochrome P450 3A4 (AID 885); conditions: recombinant CYP3A4, Luciferin-PPXE luminescence, 60 min; series mostly up to 57.1 µM; further: nearly all actives have a fitted effect of over 65% in size
Sequence of Cytochrome P450 3A4 (Homo sapiens) (P08684 whole entry, looked up): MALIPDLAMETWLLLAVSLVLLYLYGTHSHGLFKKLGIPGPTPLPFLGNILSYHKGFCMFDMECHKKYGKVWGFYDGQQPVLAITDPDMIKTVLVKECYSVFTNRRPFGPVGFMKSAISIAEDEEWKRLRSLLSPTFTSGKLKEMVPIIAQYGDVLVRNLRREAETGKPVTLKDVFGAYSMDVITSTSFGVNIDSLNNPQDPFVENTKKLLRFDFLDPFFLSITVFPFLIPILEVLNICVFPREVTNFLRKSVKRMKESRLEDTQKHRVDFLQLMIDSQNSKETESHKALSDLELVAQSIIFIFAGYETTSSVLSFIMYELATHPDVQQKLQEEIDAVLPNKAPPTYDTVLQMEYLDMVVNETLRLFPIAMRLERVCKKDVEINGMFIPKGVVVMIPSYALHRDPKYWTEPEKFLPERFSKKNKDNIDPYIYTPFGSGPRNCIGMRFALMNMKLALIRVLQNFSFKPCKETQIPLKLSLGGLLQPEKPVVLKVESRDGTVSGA
Method in brief: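 Luminescent readout of luciferin formed from 25 uM Luciferin-PPXE (KM level) by 20 nM CYP3A4 in 200 mM KPO4, with 60 min NADPH-driven reaction at room temperature after 10 min compound exposure. Ketoconazole (57 uM) defined 100% inhibition.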

[11] = biological target: Dual specificity protein kinase CLK4 (Homo sapiens) (UniProt Q9HAZ1); assay: qHTS Assay for Inhibitors of CDC-like Kinase 4 (Kinase-Glo Assay) (AID 1770); conditions: recombinant Clk4, Kinase-Glo ATP depletion luminescence; series mostly up to 66.7 µM; further: nearly all actives have a fitted effect of over 65% in size; further: potency means the concentration at half of the fitted maximal effect
Sequence of Dual specificity protein kinase CLK4 (Homo sapiens) (Q9HAZ1 whole entry, looked up): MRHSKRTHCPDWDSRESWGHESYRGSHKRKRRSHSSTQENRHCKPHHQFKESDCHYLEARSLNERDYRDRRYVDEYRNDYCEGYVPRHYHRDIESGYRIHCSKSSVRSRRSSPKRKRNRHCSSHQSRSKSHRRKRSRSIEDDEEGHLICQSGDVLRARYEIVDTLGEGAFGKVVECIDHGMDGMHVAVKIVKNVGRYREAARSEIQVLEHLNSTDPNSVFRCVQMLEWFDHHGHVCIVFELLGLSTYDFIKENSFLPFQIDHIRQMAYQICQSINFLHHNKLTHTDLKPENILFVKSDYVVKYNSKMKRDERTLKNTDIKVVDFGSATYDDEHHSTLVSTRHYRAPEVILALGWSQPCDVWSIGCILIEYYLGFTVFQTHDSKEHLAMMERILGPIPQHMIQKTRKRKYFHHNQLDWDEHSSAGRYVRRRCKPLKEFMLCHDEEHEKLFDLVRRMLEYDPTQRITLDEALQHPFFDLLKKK
Method in brief: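 Luminescent ATP-depletion read-out (Kinase-Glo) after 4.5 h room-temperature reaction of Clk4 (25 nM final) with RS peptide (100 uM) and ATP (1 uM), pH 7.5 Tris buffer with MgCl2 and DTT.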

[12] = biological target: Dual specificity protein kinase CLK4 (Homo sapiens) (UniProt Q9HAZ1); assay: qHTS Assay for Inhibitors of CDC-like Kinase 4 (ADP-Glo Assay) (AID 1771); conditions: recombinant CLK4, ADP-Glo luminescence; series mostly up to 80 µM; further: nearly all actives have a fitted effect of over 70% in size; further: potency means the concentration at half of the fitted maximal effect
Method in brief: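 In this ADP-Glo format, 1 uM ATP and 100 uM RS peptide served as substrates for 25 nM Clk4 in Mg2+/EGTA/DTT/Triton buffer; reactions ran 1 hr at room temperature before luminescent ADP quantification.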

[13] = Primary qHTS for small molecule stabilizers of the endoplasmic reticulum resident proteome: Secreted ER Calcium Modulated Protein (SERCaMP) assay (AID 1508630); conditions: SH-SY5Y GLuc-SERCaMP (Gaussia luciferase released on ER calcium loss) secretion, thapsigargin, luminescence; series mostly up to 38.4 µM; further: on the % scale 0 is the no-effect control and ±100 the full control effect
Method in brief: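 The SH-SY5Y reporter protocol was run at 3 concentrations up to 38.3 uM (primary) or 11 concentrations (follow-up): 16 h compound, 100 nM thapsigargin for 4 h, then extracellular luciferase luminescence.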

[14] = biological target: Ubiquitin carboxyl-terminal hydrolase 1 (Homo sapiens) (UniProt O94782); assay: Inhibitors of USP1/UAF1: Pilot qHTS (AID 504865); conditions: purified USP1/UAF1, Ub-rhodamine cleavage fluorescence; series mostly up to 54.9 µM; further: nearly all actives have a fitted effect of over 35% in size; further: potency means the concentration at half of the fitted maximal effect
Sequence of Ubiquitin carboxyl-terminal hydrolase 1 (Homo sapiens) (O94782 whole entry, looked up): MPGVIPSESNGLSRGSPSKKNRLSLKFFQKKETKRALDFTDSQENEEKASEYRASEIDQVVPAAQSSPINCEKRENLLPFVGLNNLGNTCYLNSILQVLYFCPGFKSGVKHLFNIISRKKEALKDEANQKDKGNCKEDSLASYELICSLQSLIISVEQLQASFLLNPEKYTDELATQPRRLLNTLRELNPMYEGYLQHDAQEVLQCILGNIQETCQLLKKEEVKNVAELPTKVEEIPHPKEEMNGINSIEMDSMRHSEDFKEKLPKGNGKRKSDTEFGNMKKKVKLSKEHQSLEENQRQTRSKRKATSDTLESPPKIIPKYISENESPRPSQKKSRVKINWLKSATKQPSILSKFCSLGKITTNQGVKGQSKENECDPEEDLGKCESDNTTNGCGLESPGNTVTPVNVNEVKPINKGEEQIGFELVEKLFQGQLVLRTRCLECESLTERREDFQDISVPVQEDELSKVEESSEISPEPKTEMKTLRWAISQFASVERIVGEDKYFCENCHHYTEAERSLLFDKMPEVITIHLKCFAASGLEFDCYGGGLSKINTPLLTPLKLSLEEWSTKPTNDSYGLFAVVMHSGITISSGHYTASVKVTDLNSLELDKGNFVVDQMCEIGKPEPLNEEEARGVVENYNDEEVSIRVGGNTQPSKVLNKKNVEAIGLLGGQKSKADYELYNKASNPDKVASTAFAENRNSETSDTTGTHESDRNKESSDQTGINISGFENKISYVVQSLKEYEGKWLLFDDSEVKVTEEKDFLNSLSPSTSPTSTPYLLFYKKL
Method in brief: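 Deubiquitinase activity followed as kinetic rhodamine fluorescence release from 150 nM Ub-Rho. 1 nM USP1/UAF1 with compound, after 15 min room-temperature preincubation, in HEPES pH 7.8 buffer containing TCEP, EDTA, BSA and Tween-20.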

[15] = biological target: Cytochrome P450 2D6 (Homo sapiens) (UniProt P10635); assay: qHTS Assay for Inhibitors and Substrates of Cytochrome P450 2D6 (AID 891); conditions: recombinant CYP2D6, luciferin-ME EGE luminescence; series mostly up to 57.1 µM; further: potency means the concentration at half of the fitted maximal effect; nearly all actives have a fitted effect of over 60% in size
Sequence of Cytochrome P450 2D6 (Homo sapiens) (P10635 whole entry, looked up): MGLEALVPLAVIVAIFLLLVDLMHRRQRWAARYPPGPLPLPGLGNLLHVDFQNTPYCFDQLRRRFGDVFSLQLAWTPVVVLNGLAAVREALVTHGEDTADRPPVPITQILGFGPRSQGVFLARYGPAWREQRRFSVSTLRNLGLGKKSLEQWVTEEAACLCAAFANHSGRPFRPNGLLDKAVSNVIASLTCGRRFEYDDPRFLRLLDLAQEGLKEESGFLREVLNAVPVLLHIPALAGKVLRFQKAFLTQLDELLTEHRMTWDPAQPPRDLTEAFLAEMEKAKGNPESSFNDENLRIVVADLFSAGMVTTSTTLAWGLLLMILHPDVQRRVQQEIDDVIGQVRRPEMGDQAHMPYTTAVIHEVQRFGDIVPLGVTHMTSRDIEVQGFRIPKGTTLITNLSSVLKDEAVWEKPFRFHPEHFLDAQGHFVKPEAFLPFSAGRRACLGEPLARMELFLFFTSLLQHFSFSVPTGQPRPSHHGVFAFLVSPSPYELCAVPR
Method in brief: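 Luminescent read-out of luciferin formed by 5 nM human CYP2D6 demethylating 30 uM Luciferin-ME EGE (Km level) over 60 min at room temperature after NADPH regeneration addition. Data normalized to full inhibition by 1.43 uM quinidine.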

[16] = biological target: Cytochrome P450 2C19 (Homo sapiens) (UniProt P33261); assay: qHTS Assay for Inhibitors and Substrates of Cytochrome P450 2C19 (AID 899); conditions: recombinant CYP2C19, luciferin-H EGE luminescence; series mostly up to 57.1 µM; further: potency means the concentration at half of the fitted maximal effect; nearly all actives have a fitted effect of over 60% in size
Method in brief: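 5 nM human CYP2C19 with 10uM Luciferin-H EGE (at KM) in 50mM KPO4, compound preincubated 10 min at 37C, then NADPH regeneration for 60 min at 37C. Luciferin read by luminescence after detection reagent; normalized to 57uM ketoconazole as full inhibition.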

[17] = biological target: Cytochrome P450 2C9 (Homo sapiens) (UniProt P11712); assay: qHTS Assay for Inhibitors and Substrates of Cytochrome P450 2C9 (AID 883); conditions: recombinant CYP2C9, luciferin-H luminescence, 60 min; series mostly up to 57.1 µM; further: on the % scale 0 is the no-effect control and ±100 the full control effect; nearly all actives have a fitted effect of over 60% in size
Method in brief: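 Human CYP2C9 (10nM) with Luciferin-H at 100uM (its KM) in 25mM KPO4; compound preincubated 10 min at 37C, then NADPH regeneration for 60 min at 37C. Luciferin read by luminescence after detection reagent; normalized to 57uM sulphaphenazole as full inhibition.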

[18] = biological target: Cytochrome P450 3A4 (Homo sapiens) (UniProt P08684); assay: qHTS Assay for Inhibitors and Substrates of Cytochrome P450 3A4 (AID 884); conditions: recombinant CYP3A4, Luciferin-PPXE luminescence; series mostly up to 57.1 µM; further: potency means the concentration at half of the fitted maximal effect; nearly all actives have a fitted effect of over 50% in size
Method in brief: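 Luminescent readout of luciferin produced by CYP3A4 (20 nM) dealkylation of Luciferin-PPXE, 25 uM (its KM). NADPH-driven reaction ran 60 min at RT after 10 min compound preincubation; data scaled to 57 uM ketoconazole as 100% inhibition.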

[19] = biological target: Dual specificity protein kinase CLK4 (Homo sapiens) (UniProt Q9HAZ1); assay: qHTS Assay for Inhibitors of CDC-like Kinase 4 (ADP-FP Assay) (AID 1795); conditions: Transcreener ADP fluorescence polarization; series mostly up to 50 µM;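 further: recombinant human CLK4 phosphorylating RS repeat peptide at 1 µM ATP; on the % scale 0 is the no-effect control and ±100 the full control effect; nearly all actives have a fitted effect of over 60% in size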
Method in brief: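 Kinase activity was measured as ADP production using Transcreener orange tracer (4 nM) and ADP antibody (1 ug/mL) fluorescence polarization, with ADP calculated from a calibration curve. The 1 h reaction contained 6.25 nM Clk4, 1 uM ATP and 100 uM RS peptide at pH 7.5 with Mg2+.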

SMILES | Potency [1] | activity change, negative = inhibition [2] | Potency [3] | activity change, negative = inhibition [4] | activity, negative = inhibition [5] | Potency [6] | Potency [7] | Potency [8] | Potency [9] | Potency [10] | Potency [11] | Potency [12] | outcome [13] | Potency [14] | Potency [15] | Potency [16] | activity change, negative = inhibition [17] | Potency [18] | Potency [19]
CNc1nc(-c2ccoc2)nc2ccccc12 | > 11.4 µM | 0.93% | 398 nM (active) | -22.3% | 8.64% | > 46 µM | > 46 µM | inactive | inactive | inactive | inactive | inactive | inactive |  |  |  |  |  | 
CN(C)c1ncc2nc(-c3cccc(C#N)c3)c(=O)n(C[C@H]3CCCO3)c2n1 | > 11.4 µM | -22.3% | 3160 nM (active) |  | 1.32% | > 9.22 µM | > 46 µM | inactive | inactive |  | inactive | inactive | inactive | inactive |  |  |  |  | 
COc1ncc2nc(-c3ccc(F)cc3)c(=O)n(Cc3cccs3)c2n1 | > 11.4 µM | -5.24% |  | -1.45% | -28.5% | > 9.22 µM | > 46 µM | inactive | inactive |  | inactive | inactive | inactive | inactive |  |  |  |  | 
COc1cccc(-c2nccc(NCc3ccccc3OC)n2)c1 | > 11.4 µM | -18.4% | 1260 nM (active) | 11.8% | -8.4% | > 46 µM | > 46 µM | inactive | inactive | inactive | 22.4 µM (active) | 14.1 µM (active) | inactive |  | 0.398 µM (active) | 5.01 µM (active) |  |  | 
Cc1cnc(CNc2ccnc(-c3cccnc3)n2)cn1 | > 11.4 µM | 16.6% | 7940 nM (active) |  |  | > 46 µM | > 46 µM | inactive | inactive | inactive | 15.8 µM (active) | 15.8 µM (active) | inactive | inactive |  |  | 21.5% [at 2.29 µM] | 5.01 µM (active) | 
FC(F)(F)c1ccccc1-c1nc(NC2CC2)c2ccccc2n1 | 6.53 µM (active) | 3.67% | 398 nM (active) | 8.57% | 8.2% | > 46 µM | > 46 µM | inactive |  | inactive | 14.1 µM (active) | 14.1 µM (active) | inactive | inactive |  |  |  | 3.16 µM (active) | 
Cc1cnc(CNc2ccnc(-c3cccc(C#N)c3)n2)cn1 | > 11.4 µM | -12.1% | 1260 nM (active) | 16.3% |  | > 46 µM | > 46 µM | inactive | inactive | inactive | 22.4 µM (active) | 15.8 µM (active) | inactive | inactive |  |  |  |  | 
COc1cccc(-c2nc(NCc3cccs3)c3ccccc3n2)c1 | > 11.4 µM | 9.31% | 316 nM (active) | -22.6% | -12.6% | > 46 µM | > 46 µM | inactive |  | inactive | 17.8 µM (active) | 15.8 µM (active) | inactive | 20 µM (active) |  | 3.16 µM (active) |  |  | 
CN1CCN(c2ccnc(-c3cccnc3)n2)CC1 | > 11.4 µM | -0.185% |  | 0.489% | 12.4% | > 46 µM | > 46 µM | inactive | inactive |  | 25.1 µM (active) | 15.8 µM (active) | inactive | inactive |  |  |  |  | 
COc1cccc(-c2nc(N(C)Cc3ccco3)c3ccccc3n2)c1 | > 11.4 µM | -7.73% | 316 nM (active) |  | -9.79% | > 46 µM | > 46 µM | inactive |  | inactive | 12.6 µM (active) | 12.6 µM (active) | inactive |  | 5.01 µM (active) |  |  |  | 
N#Cc1cccc(-c2nccc(NCc3ccccc3)n2)c1 | > 11.4 µM | -20.8% | 501 nM (active) | 13.6% | -6.24% | > 46 µM | > 46 µM | inactive |  | inactive | 14.1 µM (active) | 14.1 µM (active) | inactive |  | 7.94 µM (active) |  |  |  | 
Cc1cnc(CNc2cc(-c3ccc(N(C)C)cc3)ncn2)cn1 | > 11.4 µM | -9.61% |  | 11.3% | -5.54% | > 46 µM | > 46 µM | inactive | inactive |  | 5.01 µM (active) | 5.01 µM (active) | inactive | inactive |  |  |  |  | 
CN(Cc1ccco1)c1cc(-c2cccc(NS(C)(=O)=O)c2)ncn1 | > 11.4 µM | 10.2% | 3980 nM (active) | -5.51% | 11.3% | > 46 µM | > 46 µM | inactive | inactive |  | 11.2 µM (active) |  | inactive | inactive |  |  |  |  | inactive
